Records with an inconclusive call do not appear. A call without a number means that no potency is given here. Calls of active or inactive are those of the source. The call rests on the fitted dose curve; in most records, active means well fitted curve in the direction sought with a large enough effect; inconclusive means small, poorly fitted or top-dose-only effect, or another doubt; inactive means no such curve, though single readings can be large; an effect the other way counts as inactive or inconclusive.
Legend:
[1] = Quantitative High-Throughput drug screen in 47 multiple myeloma cell lines against the NCATS MIPE library collection: EJM_DSMZ cell viability assay (AID 1918926; further: nearly all actives have a fitted effect of over 30% in size)
Procedure, shortened: (§1)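 Relative luminescence from CellTiter-Glo served as the viability signal, referenced to DMSO-treated (100%) and cell-free medium (0%) controls. Treatment lasted 48 hours at 37C with 500 cells per well.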

[2] = Quantitative High-Throughput drug screen in 47 multiple myeloma cell lines against the NCATS MIPE library collection: ARP1_JJKsccF8 cell viability assay (AID 1918928; further: nearly all actives have a fitted effect of over 40% in size)
Procedure, shortened: (§2)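 CellTiter-Glo luminescence after 48 h exposure gives viability, scaled between DMSO-only (100%) and media-only (0%) controls. Library compounds are pinned onto 500 myeloma cells per well, incubated at 37C with 5% CO2.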

[3] = Quantitative High-Throughput drug screen in 47 multiple myeloma cell lines against the NCATS MIPE library collection: ARD_JJKsccE7 cell viability assay (AID 1918929)
Procedure, shortened: as §1

[4] = Quantitative High-Throughput drug screen in 47 multiple myeloma cell lines against the NCATS MIPE library collection: KMM1_JCRB cell viability assay (AID 1918960); further: nearly all actives have a fitted effect of over 30% in size
Procedure, shortened: as §2

[5] = Quantitative High-Throughput drug screen in 47 multiple myeloma cell lines against the NCATS MIPE library collection: Karpas417_ECACC cell viability assay (AID 1918961); conditions: Karpas417 myeloma viability, CellTiter-Glo ATP luminescence, 48 h; viability (% of DMSO): at 45.8 µM (top of the series)
Procedure, shortened: (§3)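 CellTiter-Glo luminescence (ATP) after 48 h compound exposure, 37C/5% CO2; 500 cells/well; MIPE 4.0 approved/investigational drugs pinned in; DMSO = 100%, media only = 0% viability.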

[6] = Quantitative High-Throughput drug screen in 47 multiple myeloma cell lines against the NCATS MIPE library collection: KHM11_PLB cell viability assay (AID 1918962); further: nearly all actives have a fitted effect of over 35% in size
Procedure, shortened: (§4)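 Steps: seed 500 cells per well; pin-transfer MIPE 4.0 library; incubate 48 h at 37C, 5% CO2, humidified; add CellTiter-Glo, 5 min room temperature; read luminescence.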

[7] = Quantitative High-Throughput drug screen in 47 multiple myeloma cell lines against the NCATS MIPE library collection: JIM3_ECACC cell viability assay (AID 1918963; further: nearly all actives have a fitted effect of over 35% in size)
Procedure, shortened: as §4

[8] = Quantitative High-Throughput drug screen in 47 multiple myeloma cell lines against the NCATS MIPE library collection: INA6_PLB cell viability assay (AID 1918965; further: nearly all actives have a fitted effect of over 55% in size)
Procedure, shortened: as §3

[9] = Quantitative High-Throughput drug screen in 47 multiple myeloma cell lines against the NCATS MIPE library collection: JJN3_DSMZ cell viability assay (AID 1918966; further: nearly all actives have a fitted effect of over 50% in size)
Procedure, shortened: as §1

[10] = Quantitative High-Throughput drug screen in 47 multiple myeloma cell lines against the NCATS MIPE library collection: H1112_PLB cell viability assay (AID 1918967; further: nearly all actives have a fitted effect of over 30% in size)
Procedure, shortened: as §1

[11] = Quantitative High-Throughput drug screen in 47 multiple myeloma cell lines against the NCATS MIPE library collection: Karpas25_ECACC cell viability assay (AID 1918968; further: nearly all actives have a fitted effect of over 35% in size)
Procedure, shortened: as §1

[12] = Quantitative High-Throughput drug screen in 47 multiple myeloma cell lines against the NCATS MIPE library collection: KMS27_JCRB cell viability assay (AID 1918970); conditions: KMS27 myeloma cells, CellTiter-Glo ATP viability, 48 h; viability (% of DMSO): at 45.8 µM (top of the series); further: nearly all actives have a fitted effect of over 30% in size
Procedure, shortened: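 Myeloma cells (500 per well) were exposed to MIPE 4.0 compounds for 48 h at 37 °C, 5% CO2; viability was read as ATP luminescence with CellTiter-Glo, normalized to DMSO-only (100%) and media-only (0%) wells.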

[13] = Quantitative High-Throughput drug screen in 47 multiple myeloma cell lines against the NCATS MIPE library collection: KMS12BM_JCRB cell viability assay (AID 1918971); further: nearly all actives have a fitted effect of over 35% in size
Procedure, shortened: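 Viability readout: CellTiter-Glo luminescence following 5 min room-temperature incubation with reagent. Prior exposure: 48 h, 37C, humidified 5% CO2, 500 cells per well.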

[14] = Quantitative High-Throughput drug screen in 47 multiple myeloma cell lines against the NCATS MIPE library collection: KMS12PE_JCRB cell viability assay (AID 1918972); further: nearly all actives have a fitted effect of over 30% in size
Procedure, shortened: as §3

[15] = Quantitative High-Throughput drug screen in 47 multiple myeloma cell lines against the NCATS MIPE library collection: KMS20_JCRB cell viability assay (AID 1918973); further: nearly all actives have a fitted effect of over 45% in size
Procedure, shortened: as §1

[16] = Quantitative High-Throughput drug screen in 47 multiple myeloma cell lines against the NCATS MIPE library collection: AMO1_DSMZ cell viability assay (AID 1918927; further: nearly all actives have a fitted effect of over 30% in size)
Procedure, shortened: as §1

[17] = Quantitative High-Throughput drug screen in 47 multiple myeloma cell lines against the NCATS MIPE library collection: Karpas620_DSMZ cell viability assay (AID 1918959); further: nearly all actives have a fitted effect of over 30% in size
Procedure, shortened: as §4

[18] = Quantitative High-Throughput drug screen in 47 multiple myeloma cell lines against the NCATS MIPE library collection: JIM1_ECACC cell viability assay (AID 1918964)
Procedure, shortened: as §1
Potency means the concentration at half of the fitted maximal effect.

SMILES	Potency [1]	Potency [2]	Potency [3]	Potency [4]	Potency [5]	Potency [6]	Potency [7]	Potency [8]	Potency [9]	Potency [10]	Potency [11]	Potency [12]	Potency [13]	Potency [14]	Potency [15]	Potency [16]	Potency [17]	Potency [18]
COC(=O)Nc1ccc(-c2nc(N3CCOCC3)c3cnn(C4CCN(C(=O)OC)CC4)c3n2)cc1	6.62 µM (active)	0.662 µM (active)	0.526 µM (active)	0.469 µM (active)	0.059 µM (active)	0.0833 µM (active)	0.264 µM (active)	0.0935 µM (active)	0.935 µM (active)	0.0662 µM (active)	0.0187 µM (active)	0.0833 µM (active)	0.935 µM (active)	1.66 µM (active)	0.0148 µM (active)	–	–	–
CN1N=C(N)c2cn([C@@H]3O[C@H](COP(=O)(O)O)[C@@H](O)[C@@H]3O)c3ncnc1c23	7.43 µM (active)	0.469 µM (active)	–	–	–	0.372 µM (active)	0.469 µM (active)	–	2.96 µM (active)	0.526 µM (active)	0.372 µM (active)	0.0662 µM (active)	6.62 µM (active)	–	–	0.0935 µM (active)	0.0833 µM (active)	–
CCCCC(C)(C)[C@H](O)C=C[C@H]1[C@H](O)CC(=O)[C@H]1CC=CCCCC(=O)O	5.9 µM (active)	23.5 µM (active)	inactive	–	–	–	20.9 µM (active)	–	–	–	18.7 µM (active)	inactive	18.7 µM (active)	inactive	–	–	inactive	inactive
COc1cc2ncnc(Nc3cc(Br)c(O)c(Br)c3)c2cc1OC	0.003 µM (active)	–	13.2 µM (active)	–	–	–	0.935 µM (active)	0.148 µM (active)	–	0.0418 µM (active)	–	–	0.0019 µM (active)	6.62 µM (active)	0.0023 µM (active)	–	–	–
Cc1ccc2c(=O)c3cccc(CC(=O)O)c3oc2c1C	6.62 µM (active)	–	inactive	inactive	–	–	–	–	–	26.4 µM (active)	–	–	–	inactive	33.2 µM (active)	inactive	inactive	–
COc1ccnc(CS(=O)c2nc3ccc(OC(F)F)cc3[nH]2)c1OC (stereo not drawn)	inactive	inactive	–	inactive	–	–	inactive	–	–	–	–	–	inactive	–	–	inactive	29.6 µM (active)	–
CCCCN(CCCC)CC(O)c1cc(Cl)cc2c1-c1ccc(Cl)cc1C2=Cc1ccc(Cl)cc1 (stereo not drawn)	16.6 µM (active)	–	–	–	–	–	–	18.7 µM (active)	18.7 µM (active)	26.4 µM (active)	23.5 µM (active)	–	–	inactive	11.8 µM (active)	inactive	inactive	–
COc1cc2c(cc1OC)[C@@H]1Cc3ccc(OC)c(OC)c3CN1CC2	10.5 µM (active)	–	inactive	–	–	–	inactive	–	20.9 µM (active)	–	16.6 µM (active)	inactive	18.7 µM (active)	0.332 µM (active)	–	inactive	inactive	–
COc1ccc(C=CC(=O)Nc2ccccc2C(=O)O)cc1OC	inactive	–	inactive	inactive	–	inactive	inactive	0.0019 µM (active)	–	inactive	inactive	inactive	–	inactive	11.8 µM (active)	–	inactive	inactive
O=C(Nc1cccc(C(F)(F)F)c1)Nc1cc(S(=O)(=O)NC2CC2)ccc1-c1ccsc1	inactive	–	inactive	inactive	–	–	23.5 µM (active)	–	–	–	26.4 µM (active)	–	–	inactive	–	–	inactive	inactive
Cc1nc2c([nH]1)CCN(C(=O)c1ccc(NC(=O)c3ccccc3-c3ccccc3)cc1)c1ccccc1-2	inactive	–	inactive	–	–	–	–	–	inactive	inactive	–	inactive	–	–	–	18.7 µM (active)	–	inactive
Nc1ncnc2c1ncn2[C@@H]1O[C@H](CO)[C@@H](O)[C@@H]1O	inactive	–	2.64 µM (active)	1.32 µM (active)	0.118 µM (active)	–	inactive	–	–	inactive	5.26 µM (active)	0.418 µM (active)	–	1.66 µM (active)	–	1.87 µM (active)	5.26 µM (active)	7.43 µM (active)
CC[C@H](C=C[C@@H](C)[C@H]1CC[C@H]2[C@@H]3CC=C4C[C@@H](O)CC[C@]4(C)[C@@H]3CC[C@]12C)C(C)C	7.24 µM (active)	–	–	inactive	–	inactive	–	1.62 µM (active)	inactive	inactive	inactive	inactive	inactive	inactive	inactive	–	inactive	–
OCCn1cc(-c2ccc3c(c2)CCC3=NO)c(-c2ccncc2)n1	inactive	–	13.2 µM (active)	–	8.33 µM (active)	4.69 µM (active)	inactive	–	inactive	–	23.5 µM (active)	–	inactive	inactive	–	–	–	–
OC[C@H]1O[C@@H](OCCc2ccc(O)cc2)[C@H](O)[C@@H](O)[C@H]1O	inactive	–	–	inactive	–	inactive	inactive	–	–	–	–	inactive	–	inactive	–	inactive	inactive	inactive
